Records with an inconclusive call do not appear. A call without a number means that no potency is given here. Calls of active or inactive are those of the source. The call rests on the fitted dose curve; in most records, active means well fitted inhibition curve with a large enough effect; inconclusive means small, poorly fitted or top-dose-only effect; inactive means flat fitted curve, though single readings scatter.
Experiments:
Test in all cases: qHTS profiling for inhibitors of Plasmodium falciparum proliferation (AID 504749); further: nearly all actives have a fitted effect of over 60% in size
Details in all cases: P. falciparum in erythrocytes, SYBR Green DNA, 72 h; series mostly up to 12.8 µM
AA1029 = system: AA1029
Summary of the method: (§1)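 Infected RBCs, 0.3% parasitemia/2.5% Hct final; cpd 72 h, 37 C, 5% CO2; lysis buffer with saponin/triton/SYBR Green I, o/n RT dark; FI 485/535; norm. to artemisinin (0.29 uM) and DMSO.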

AS120 = system: AS120
Summary of the method: as §1

ATS189 = system: ATS189
Summary of the method: as §1

ATS95 = system: ATS95
Summary of the method: as §1

CP203 = system: CP203
Summary of the method: as §1

CP217 = system: CP217
Summary of the method: as §1

CP247 = system: CP247
Summary of the method: as §1

CP250 = system: CP250
Summary of the method: as §1

CP252 = system: CP252
Summary of the method: as §1

CP256 = system: CP256
Summary of the method: as §1

CP260 = system: CP260
Summary of the method: as §1

CP286 = system: CP286
Summary of the method: as §1

N140 = system: N140
Summary of the method: as §1

P94_40 = system: P94_40
Summary of the method: as §1

PAD = system: PAD
Summary of the method: as §1

SC27B = system: SC27B
Summary of the method: as §1

TAB165 = system: TAB165
Summary of the method: as §1

CP237 = system: CP237
Summary of the method: as §1

DIV14 = system: DIV14
Summary of the method: as §1

W2 = system: W2
Summary of the method: as §1
Potency means the concentration at half of the fitted maximal effect.

SMILES | Potency (AA1029) | Potency (AS120) | Potency (ATS189) | Potency (ATS95) | Potency (CP203) | Potency (CP217) | Potency (CP247) | Potency (CP250) | Potency (CP252) | Potency (CP256) | Potency (CP260) | Potency (CP286) | Potency (N140) | Potency (P94_40) | Potency (PAD) | Potency (SC27B) | Potency (TAB165) | Potency (CP237) | Potency (DIV14) | Potency (W2)
COc1ccc2c(c1)N(C[C@@H](C)CN(C)C)c1ccccc1S2 | inactive | inactive | inactive | inactive | inactive | inactive | inactive | inactive | inactive | inactive | inactive | inactive | inactive | inactive | inactive | inactive | inactive |  |  | 
CC1(C)[C@@H](OC(=O)CCC(=O)O)CC[C@@]2(C)[C@H]1CC[C@@]1(C)[C@H]2C(=O)C=C2[C@H]3C[C@](C)(C(=O)O)CC[C@]3(C)CC[C@@]21C | inactive | inactive | inactive | inactive | inactive | inactive | inactive | inactive | inactive | inactive | inactive | inactive | inactive | inactive | inactive | inactive | inactive | inactive | inactive | inactive
CCC(=O)O[C@@H]1[C@H](C)O[C@H](O[C@H]2[C@@H](N(C)C)[C@H](O)[C@@H](O[C@@H]3[C@@H](CC=O)C[C@@H](C)[C@@H](O)/C=C\C=C/C[C@@H](C)OC(=O)C[C@@H](OC(=O)CC)[C@H]3OC)O[C@H]2C)C[C@]1(C)O |  | inactive | inactive | inactive |  | inactive | inactive | inactive |  |  |  |  |  |  | inactive | inactive | inactive |  | inactive | 2.03 µM (active)
CCC(C)(C)C(=O)O[C@@H]1C[C@H](C)C=C2C=C[C@H](C)[C@@H](CC[C@H]3C[C@@H](O)CC(=O)O3)[C@H]21 | inactive | inactive | inactive | inactive | inactive | inactive | inactive | inactive | inactive | inactive | inactive | inactive | inactive |  |  | inactive |  | inactive | inactive | 
COC1OC(CO)C(OC2OC(C(=O)O)C(OC3OC(COS(=O)(=O)O)C(OC4OC(C(=O)O)C(OC5OC(CO)C(OC6OC(C(=O)O)C(OC7OC(COS(=O)(=O)O)C(OC8OC(C(=O)O)=C[C@H](O)C8OS(=O)(=O)O)C(O)C7NC(C)=O)[C@@H](O)C6O)C(O)C5NC(C)=O)[C@@H](O)C4O)C(O)C3NC(C)=O)[C@@H](O)C2O)C(O)C1NC(C)=O (stereo partly drawn) |  |  |  |  | inactive | 10 µM (active) |  |  |  |  |  |  |  |  |  |  |  |  |  | 6.75 µM (active)
CCCCCCCCCc1ccc(OCCOCCOCCOCCOCCOCCOCCOCCOCCO)cc1 | inactive |  |  | inactive |  |  |  | inactive | inactive |  | inactive | inactive |  | inactive |  |  | 7.08 µM (active) |  |  | 15.1 µM (active)
COc1ccc(CC(N)C(=O)NC2C(CO)OC(n3cnc4c(N(C)C)ncnc43)C2O)cc1 (stereo not drawn) | 1 µM (active) | 0.891 µM (active) | 0.794 µM (active) | 1 µM (active) | 1.51 µM (active) | 0.794 µM (active) | 0.891 µM (active) | 1.26 µM (active) | 0.794 µM (active) | 1 µM (active) | 0.891 µM (active) | 0.891 µM (active) | 0.631 µM (active) | 0.891 µM (active) | 0.447 µM (active) | 1 µM (active) | 0.794 µM (active) | 0.891 µM (active) | 0.953 µM (active) | 0.338 µM (active)
N[C@@H]1C(O)OC(CO)C(O)C1O (stereo partly drawn) | inactive | inactive | inactive | inactive |  | inactive | inactive | inactive | inactive | inactive | inactive | inactive | inactive |  | inactive | inactive | inactive | inactive |  | inactive
COC1CC(O[C@H]2/C(C)=C/CC3CC(C[C@]4(CCC(C)C(C5CCCCC5)O4)O3)OC(=O)[C@H]3C=C(C)/C(=N/O)C4OC/C(=C\C=C\[C@@H]2C)[C@@]43O)OC(C)C1O (stereo partly drawn) |  |  |  |  | inactive |  |  |  |  |  |  |  |  |  |  |  |  |  |  | 13.5 µM (active)
CC1C2CCC3C4CC=C5CC(N(C)C)CC[C@@]5(C)C4CC[C@@]32CN1C (stereo partly drawn) | inactive | inactive | inactive | inactive | inactive | inactive | inactive | inactive | inactive | inactive |  | inactive | inactive | inactive | inactive | inactive | inactive | inactive | inactive | 
CC(=O)O[C@@]1(C(C)=O)CCC2C3CC(C)C4=CC(=O)CC[C@@]4(C)C3CC[C@]21C (stereo partly drawn) |  |  |  |  | inactive |  |  |  |  |  |  | inactive |  | 12.6 µM (active) |  |  |  | inactive | inactive | inactive
C=Cc1c(C)/c2[n-]/c1=C\c1[n-]c(c(CC)c1C)/C=c1\[n-]c3c(c1C)C(=O)C(C(=O)[O-])C=3c1[n-]c(c(C)c1CCC(=O)[O-])\C=2.[Cu].[Na+].[Na+] (stereo not drawn) |  |  |  |  |  |  |  |  |  | inactive |  | inactive |  |  |  |  |  |  |  | 12 µM (active)
COc1ccc2cc1Oc1ccc(cc1)CC1c3c(cc4c(c3Oc3cc5c(cc3OC)CCN(C)C5C2)OCO4)CCN1C (stereo not drawn) | 3.55 µM (active) | 3.98 µM (active) | 4.47 µM (active) | 4.47 µM (active) | 12 µM (active) | 8.91 µM (active) | 5.62 µM (active) |  | 8.91 µM (active) | 10 µM (active) | 4.47 µM (active) | 3.98 µM (active) | 3.16 µM (active) | 8.91 µM (active) | 8.91 µM (active) | 7.08 µM (active) | 3.98 µM (active) | 2.82 µM (active) | 5.36 µM (active) | 1.9 µM (active)
OCC1OC(n2cnc3c(=S)nc[nH]c32)C(O)C1O (stereo not drawn) | inactive | inactive | inactive | inactive | inactive | inactive | inactive | inactive | inactive | inactive | inactive | inactive | inactive | inactive | inactive | inactive | inactive | inactive | inactive | 
COc1ccc(-c2cc(=O)c3c(O)cc(O[C@H]4OC(COC5OC(C)C(O)C(O)[C@H]5O)C(O)C(O)C4O)cc3o2)cc1O (stereo partly drawn) | inactive | inactive | inactive | inactive | inactive | inactive | inactive | inactive | inactive | inactive | inactive | inactive | inactive | inactive | inactive | inactive | inactive | inactive | inactive | 
C[C@@]12C=CC(=O)C=C1CCC1C3CC(O)[C@@](O)(C(=O)CO)[C@]3(C)CC(O)[C@]12F (stereo partly drawn) | inactive | inactive | inactive | inactive | inactive | inactive | inactive | inactive | inactive | inactive | inactive | inactive | inactive | inactive | inactive | inactive | inactive | inactive | inactive | inactive
NC(CCC(=O)N[C@@H](CS)C(=O)NCC(=O)O)C(=O)O (stereo partly drawn) |  |  | 8.91 µM (active) |  |  |  |  |  |  | 8.91 µM (active) | 7.94 µM (active) |  | 4.47 µM (active) | 3.55 µM (active) | 6.31 µM (active) |  | 3.98 µM (active) | 3.55 µM (active) | 3.01 µM (active) | 3.01 µM (active)
CC(C)Oc1ccc2c(=O)cc(-c3ccccc3)oc2c1 | inactive | inactive | inactive | inactive | inactive | inactive | inactive |  | inactive | inactive | inactive | inactive | inactive | inactive | inactive | inactive | inactive | inactive | inactive | 0.0478 µM (active)
COC(=O)N/N=C/C1=C[N+](=O)c2ccccc2[N+]1=O | inactive | inactive | inactive | inactive |  | inactive | inactive | inactive | inactive | inactive | inactive | inactive | inactive | inactive | inactive | inactive | inactive | inactive | inactive | 
CCC(=O)O[C@@]1(C(=O)CCl)C(C)CC2C3CCC4=CC(=O)C=C[C@@]4(C)[C@]3(F)C(O)C[C@]21C (stereo partly drawn) | 10 µM (active) | 10 µM (active) |  | 11.2 µM (active) | 13.5 µM (active) |  |  |  | 12.6 µM (active) |  | 10 µM (active) |  | 8.91 µM (active) | 11.2 µM (active) | 7.94 µM (active) |  |  | 10 µM (active) | 13.5 µM (active) | 5.36 µM (active)
CN(C)CCc1c[nH]c2ccc(CC3COC(=O)N3)cc12 (stereo not drawn) | inactive | inactive | inactive | inactive | inactive | inactive | inactive | inactive | inactive | inactive | inactive | inactive | inactive | inactive | inactive | inactive | inactive | inactive | inactive | inactive
CC(=O)OCC(=O)[C@@]12OC3(CCCC3)OC1CC1C3CCC4=CC(=O)C=C[C@@]4(C)[C@]3(F)C(O)C[C@]12C (stereo partly drawn) |  | 11.2 µM (active) |  |  |  |  |  | inactive |  | inactive |  |  | 11.2 µM (active) | 12.6 µM (active) |  |  |  |  |  | 10.7 µM (active)
C[C@@]12CCC(=O)C=C1C=CC1C2CC[C@]2(C)C1CC[C@@]21CCC(=O)O1 (stereo partly drawn) | inactive | inactive |  | inactive | inactive |  |  |  | inactive | inactive | inactive | inactive |  | inactive | inactive | inactive |  | inactive |  | inactive
NCC1CCC(N)C(O[C@@H]2C(O)[C@H](O[C@H]3OC(CO)C(O)C(N)C3O)[C@@H](N)C[C@H]2N)O1 (stereo partly drawn) | inactive | inactive | inactive | inactive | inactive | inactive | inactive | inactive | inactive | inactive | inactive | inactive | inactive | inactive | inactive | inactive | inactive | inactive | inactive | 
CC1(C)SC2C(N3C(=O)C(c4ccccc4)NC3(C)C)C(=O)N2C1C(=O)O (stereo not drawn) | inactive | inactive | inactive | inactive | inactive | inactive | inactive | inactive | inactive | inactive | inactive | inactive | inactive | inactive | inactive | inactive | inactive | inactive | inactive | inactive
CCC1OC(=O)CC(O)C(C)[C@@H](O[C@@H]2OC(C)[C@H](O[C@@H]3C[C@@](C)(O)C(O)C(C)O3)C(N(C)C)C2O)[C@H](CC=O)CC(C)C(=O)/C=C/C(C)=C/[C@@H]1COC1OC(C)C(O)C(OC)[C@@H]1OC (stereo partly drawn) |  |  |  |  |  |  |  |  |  | 1.41 µM (active) | 1.12 µM (active) | 1 µM (active) |  |  |  |  |  |  |  | 0.849 µM (active)
CCC1OC(=O)C(C)[C@@H](O[C@H]2C[C@@](C)(OC)C(O)C(C)O2)C(C)[C@@H](O[C@@H]2OC(C)CC(N(C)C)C2O)[C@@](C)(O)CC(C)C(=O)[C@@H](C)C(O)[C@]1(C)O (stereo partly drawn) | inactive | inactive | inactive | inactive | inactive | inactive | inactive | inactive | inactive | inactive | inactive | inactive | inactive | inactive | inactive | inactive | inactive | inactive | inactive | 
CCC(C)C(=O)OC1CC(O)C=C2C=CC(C)C(CCC(O)CC(O)CC(=O)O)C21 (stereo not drawn) | inactive | inactive |  | inactive | inactive | inactive | inactive | inactive | inactive | inactive | inactive | inactive | inactive | inactive | inactive | inactive | inactive | inactive | inactive | inactive

Source: PubChem BioAssay (NCATS)
